In the library only some 2.4% were active in any assay of this set; here they are far more common.
Platelet DG rel: modulates dense granule release in human platelets. inhibition, %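 (compounds screened at 7.5 µM in platelet-rich plasma)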. human platelet-rich plasma, SFLLRN dense granule ATP release, luminescence. AID 1663. hit rate 0.22% among 300,000;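 active means mean replicate score, as percent of positive control, at or above 50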
SENP8 block-1: SENP8 protease inhibition; inhibition, % at 10 µM; purified SENP8, Z-RLRGG-aminoluciferin cleavage, luminescence; hit rate 1.2% among 330,000; Q96LD8; in the data active means inhibition above about 50%
SENP8 block-2: SENP8 (human) protease inhibition; Q96LD8; recombinant SENP8, Nedd8 substrate fluorescence; inhibition, % at 20 µM; hit rate 0.64% among 360,000; AID 602440; in the data active means inhibition mostly above about 40%, no sharp cut-off; inactive means mostly below about 27%
SENP7 inh: inhibitors of human SENP7 protease. hit rate 1.5% among 330,000. AID 434973. recombinant SENP7, Z-RLRGG-aminoluciferin luminescence, 40 min. inhibition, % at 5 µM. Q9BQF6;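 active means inhibition above about 50% at the single test dose, limit read from the data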;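 further: plate controls were DMSO with enzyme for no effect and no enzyme buffer wells for full effect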
SENP6 block: SENP6 protease inhibition | Recombinant SENP6 catalytic domain, aminoluciferin luminescence | inhibition, % at 10 µM | hit rate 1.8% among 330,000;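 active means inhibition above about 50% at the single tested dose, limit read from the data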;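 further: plate controls were DMSO wells with enzyme for no effect and DMSO wells lacking enzyme for full effect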
Target sequence (Q9GZR1 628-1112 limits assumed): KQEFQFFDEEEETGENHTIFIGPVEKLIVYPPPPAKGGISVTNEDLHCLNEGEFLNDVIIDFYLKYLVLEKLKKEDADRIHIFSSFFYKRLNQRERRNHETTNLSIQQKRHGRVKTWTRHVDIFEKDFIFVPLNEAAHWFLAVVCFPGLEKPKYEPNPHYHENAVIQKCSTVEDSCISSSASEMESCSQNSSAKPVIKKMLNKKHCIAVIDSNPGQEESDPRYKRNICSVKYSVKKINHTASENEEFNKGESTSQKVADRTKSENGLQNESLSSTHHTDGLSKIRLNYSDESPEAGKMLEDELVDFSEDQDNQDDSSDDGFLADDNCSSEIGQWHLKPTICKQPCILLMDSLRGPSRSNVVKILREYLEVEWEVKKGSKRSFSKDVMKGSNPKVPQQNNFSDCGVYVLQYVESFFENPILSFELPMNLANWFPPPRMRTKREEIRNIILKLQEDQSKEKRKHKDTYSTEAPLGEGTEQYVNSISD
SENP8 confirm: confirmation of human SENP8 protease inhibitors | hit rate 40% among 6,200 | AID 488912 | shares compounds with SENP7 inh | Recombinant SENP8, Z-RLRGG-aminoluciferin luminescence, 60 min | inhibition, % at 12.5 µM;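 active means mean inhibition across replicates above about 50%, limit read from the data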
SENP6 conf: confirmation of human SENP6 protease inhibitors; shares compounds with SENP7 inh; recombinant SENP6, Z-RLRGG-aminoluciferin luminescence; inhibition, % at 12.5 µM; hit rate 58% among 6,200; AID 488915
SENP7 confirm: confirmation of human SENP7 protease inhibitors; shares compounds with SENP7 inh; recombinant SENP7, Z-RLRGG-aminoluciferin luminescence, 40 min; inhibition, % at 12.5 µM; hit rate 69% among 6,200
Casp3 select: caspase-3 inhibition (SENP selectivity assay); inhibition, % at 12.5 µM; AID 488918; purified caspase-3, Z-DEVD-aminoluciferin luminescence, 60 min; hit rate 60% among 6,200; shares compounds with SENP7 inh;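 active means mean inhibition above about 50%, limit read from the data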;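 further: plate controls were enzyme with DMSO for no effect and wells without caspase-3 for full effect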
SENP luc ctr: luminescence interference (SENP counter-screen). shares compounds with SENP7 inh. Pre-incubated SENP8/Z-RLRGG-aminoluciferin, luciferase luminescence interference. inhibition, % at 12.5 µM. hit rate 39% among 6,200. AID 488919;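 active means mean inhibition above about 50% when retested at one dose, limit read from the data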;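 further: plate controls were DMSO wells with completed reaction for no effect and substrate without enzyme for full effect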
* = called active by the depositor; i = inactive; ? = inconclusive; . = no result shown.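 How the source made its calls, unless noted: active means mean inhibition above about 50% in the one-dose retest (limit read from the data); inactive means the rest.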

SMILES	Platelet DG rel	SENP8 block-1	SENP8 block-2	SENP7 inh	SENP6 block	SENP8 confirm	SENP6 conf	SENP7 confirm	Casp3 select	SENP luc ctr
CC1CCN(C(=O)c2cc3ccccc3c(=O)o2)CC1	-0.4	-5.4	6.5	-0.7	1.0	.	.	.	.	.
N/C(=N\OC(=O)c1ccc(Cl)cc1)c1ccn[nH]1	-5.2	58.4*	9.8	79.0*	73.0*	80.0*	77.1*	91.9*	87.0*	82.9*
Cc1cc(OCCN2CCOCC2)ccc1C(C)C	2.4	6.3	9.0	0.1	6.2	.	.	.	.	.
Clc1ccc2nc(N3CCCCC3)sc2c1	-2.5	88.4*	32.6	89.6*	97.0*	77.7*	84.0*	89.3*	82.1*	46.4
O=C(O)Cc1ccc(-c2ccccc2-c2ccccc2)cc1	-27.6	7.6	12.5	2.8	-13.6	.	.	.	.	.
Cc1cc(C)nc(N(C#N)Cc2ccccc2C)n1	-3.9	0.5	24.8	96.2*	-9.0	-6.7	-0.5	-2.9	-2.2	-2.4
CN(c1cccc(Cl)c1)S(=O)(=O)c1cccc(C(=O)Nc2nc3ccccc3[nH]2)c1	5.1	2.5	-64.9	3.9	-5.1	.	.	.	.	.
Cc1noc(C)c1C(=O)Nc1nc2ccc(F)cc2s1	.	98.6*	-70.8	100.4*	0.2	97.0*	99.7*	103.1*	98.6*	47.5
OCC[C@H]1C[C@@H](O)[C@H](O)[C@]2(OCc3ccccc32)O1	.	-5.7	8.9	-9.1	-16.9	.	.	.	.	.
O=c1[nH]c2nc(Br)[nH]c(=O)c2[nH]1	.	.	-14.9	.	.	.	.	.	.	.
O=C(N/N=C/c1cc([N+](=O)[O-])ccc1O)c1ccc2c(c1)OCCO2	-24.1	84.8*	-4.5	88.9*	93.0*	14.5	18.1	16.4	23.3	-1.2
Cc1ccc(CN=C2Nc3ccccc3CS2)cc1	3.3	82.7*	13.6	88.4*	89.2*	91.2*	91.4*	99.7*	84.1*	82.9*
O=C(CCC1CCCCC1)Nc1cccc(C(=O)Nc2ccc(C(=O)O)cc2)c1	-6.3	.	16.1	.	.	.	.	.	.	.
Cc1ccc(/C=N\NC(=O)c2csnn2)cc1	23.5	29.9	24.1	50.4*	54.9*	41.3	39.3	76.6*	81.0*	27.7
Cc1ccc(OCc2ccc(C(=O)N3CCOCC3)cc2)cc1C	5.5	74.9*	33.3	89.9*	83.2*	-7.4	73.7*	94.4*	83.8*	80.2*
Cc1cc(=O)n2[nH]c(SCc3ccc(Cl)cc3)nc2n1	-13.0	32.5	0.5	1.4	52.0*	38.0	33.9	69.2*	65.0*	41.3
O=C(/C=C\Nc1ccc2c(c1)OCO2)c1ccc2c(c1)OCO2	18.2	30.4	-51.1	86.0*	-6.7	9.9	14.7	-1.6	10.5	-1.4
Cc1ccc(-c2cc3c(N=O)c4ccccc4c-3n[nH]2)cc1	?	22.9	0.3	100.6*	99.8*	39.0	29.5	20.7	54.8*	8.5
Cc1cc(C)c(C)c(S(=O)(=O)NC2CCN(Cc3ccccc3)CC2)c1C	0.5	-2.7	-0.8	2.0	-0.3	.	.	.	.	.
O=C(NCc1cccnc1)c1ccc(-c2cccc(Cl)c2Cl)o1	0.4	2.2	-5.0	90.6*	7.9	-29.1	-16.0	-6.4	-4.0	-6.6
COCCNC(=O)C1(C)CCCN(C(=O)c2ccc(F)c(Cl)c2)C1 (configuration not stated)	.	.	2.4	.	.	.	.	.	.	.
Cc1sc(NC(=O)c2ccccc2)c(C#N)c1-c1ccccc1	0.7	25.4	-3.3	-5.2	61.6*	5.7	-7.1	28.8	15.5	1.0
Cc1ccc(-n2nnc(-c3cccnc3Cl)n2)cc1	-0.9	51.5*	11.5	76.3*	74.3*	35.8	51.7*	42.2	37.6	16.9
O=C(Nc1nccs1)c1cc(-c2ccccc2)nn1-c1ccccc1	-2.5	-5.0	-62.5	1.2	6.7	.	.	.	.	.
O=C(Nc1ccc(N2CCOCC2)cc1)c1cc2ccccc2o1	8.1	38.5	17.3	48.3	70.2*	11.8	44.9	82.5*	69.3*	16.6
CSCCC(NC(=O)c1ccccc1Cl)C(=O)OCC(=O)N1CCCC1=O (configuration not stated)	-23.5	-7.2	-0.3	-3.3	-15.5	.	.	.	.	.

From PubChem BioAssay
